The text below walks through data of PubChem BioAssay (NCATS).

A short description of test [1]: Cell Viability - Hek293 (AID 427;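 active = compounds whose dose-response curve shows a full or clear partial loss of cell viability, called from curve shape rather than a numeric limit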;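 also: potency is read from the fitted curve at half-maximal effect; cells exposed to compound for 40 hours at 37 °C before reading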). The note with it: qHTS. The method, boiled down:
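HEK293 cells in complete medium were exposed to compound for 40 hr at 37 °C, then cellular ATP was read by CellTiter-Glo luminescence. Data were normalized to DMSO (basal) and 100 uM tamoxifen (100% inhibition), and AC50 came from Hill fits.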

A short description of test [2]: Cell Viability - SK-N-SH (AID 435; calls by dose curve;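 also: potency is read from the fitted curve at half-maximal effect; compound exposure lasted 40 h at 37 °C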). The note with it: SK-N-SH neuroblastoma cell viability qHTS. The method, boiled down:
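CellTiter-Glo ATP luminescence, 20 min RT read; cells pre-plated 5 hr, compound 40 hr at 37 °C, 1500 cells/well, complete medium. Normalized DMSO = 0, 100 uM tamoxifen = 100% inhibition; Hill-fit AC50.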
(In qHTS, concentration-response curves come from the screen itself.)

The nature of test [3]: Cell Viability - N2a (AID 540).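 Also: plate controls were DMSO alone for no effect and tamoxifen control for full effect; nearly all actives have a fitted effect of over 45% in size.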 The note with it: N2a mouse neuroblastoma cell viability; activity change, negative = cytotoxicity: at 92.2 µM (top of the series). The method, boiled down: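 Mouse neuroblastoma N2a cells (1500/well) were preincubated 5 hr at 37 °C, then exposed to compounds for 40 hr at 37 °C in complete medium. Viability was read as intracellular ATP by CellTiter-Glo luminescence; AC50 from Hill fits.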

The nature of test [4]: Cell Viability - H-4-II-E (AID 543). Also: nearly all actives have a fitted effect of over 35% in size. Also: potency is read from the fitted curve at half-maximal effect. The note with it: H-4-II-E rat hepatoma viability; series mostly up to 92.2 µM. The method, boiled down: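 Rat hepatoma H-4-II-E cells (1500/well) were plated, incubated 5 hr at 37 °C, then exposed to compounds for 40 hr at 37 °C. Cellular ATP was read by CellTiter-Glo luminescence; AC50 came from Hill-equation fits of concentration-response data.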

A short description of test [5]: Cell Viability - LYMP2-005 (AID 967).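 Also: plate controls were DMSO only for no effect and 92 µM tetraoctylammonium bromide control for full effect.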 The note with it: LYMP2-005 lymphoblastoid cell viability; series mostly up to 92.2 µM. The method, boiled down:
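Steps: seed 2500 LYMP2-005 cells/well, incubate 5 h at 37 C, add compound, incubate 24 h at 37 C, add CellTiter-Glo, wait 30 min at RT, read luminescence. Concentration-response data fitted to Hill equation for AC50.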

A short description of test [6]: Cell Viability - LYMP2-002 (AID 977).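 Also: compound exposure lasted 24 h at 37 °C.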 Also: potency is read from the fitted curve at half-maximal effect. The note with it: LYMP2-002 lymphoblastoid cell viability, qHTS; series mostly up to 92.2 µM. The method, boiled down:
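Cytotoxicity is scored as concentration-dependent loss of cellular ATP in a human lymphoblastoid line after 24 hr compound treatment at 37 C. AC50 is obtained by modelling concentration-response data with the Hill equation.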

A short description of test [7]: qHTS assay for small molecule antagonists of retinoid X receptor alpha signaling (AID 588546; active = well fitted inhibition curve with a large enough effect in the signal ratio, with a control signal flat, not every such curve was filed as active; the % refers to the signal ratio;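 also: cells stimulated with 9-cis-retinoic acid as agonist; % is scaled to controls: 0 for no effect and ±100 for the full control effect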). The note with it: HEK293T RXRa-UAS-bla, beta-lactamase ratio, antagonist mode; measured here: W530 green channel, cytotoxicity proxy. The method, boiled down: (§1)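 Beta-lactamase reporter inhibition, read as CCF4 fluorescence ratio (ex 405, em 460/530 nm) after 2 h at RT. HEK293T UAS-bla cells, 2500/well, were stimulated with 9-cis-RA at 500 or 100 nM final alongside test compound for 18 h at 37 C.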

For test [8], the target named is Retinoic acid receptor RXR-alpha (Homo sapiens) (UniProt P19793). Described as above. The note with it: HEK293T RXRa-UAS-bla, beta-lactamase ratio, antagonist mode. The method, boiled down:
as §1

A short description of test [9]: qHTS assay for small molecule disruptors of the mitochondrial membrane potential - 5 hr assay (AID 651755; calls by dose curve; also: nearly all actives have a fitted effect of over 40% in size; also: potency is read from the fitted curve at half-maximal effect). The note with it: JC-1-type ratio dye; series mostly up to 92.2 µM. The method in brief: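 HepG2, 2,000 cells/well, overnight attach; cpd or DMSO 5 hr, 37C/5% CO2; Mito-MPS 30 min 37C; fluor 490/535 + 540/590 nm.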
Test [10] can be described thus: Cell Viability - SH-SY5Y (AID 544). Also: nearly all actives have a fitted effect of over 55% in size. Also: potency is read from the fitted curve at half-maximal effect.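 As to viability change, negative = cytotoxic: 0% = DMSO alone and -100% = 100 µM tamoxifen.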 The note with it: SH-SY5Y neuroblastoma cell viability; viability change, negative = cytotoxic: at 92.2 µM (top of the series). The method, boiled down:
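Human neuroblastoma SH-SY5Y cells (1500/well) in complete medium were exposed to compounds for 40 hr at 37 °C; intracellular ATP was then quantified by CellTiter-Glo luminescence after 20 min at room temperature. AC50 came from Hill-equation concentration-response fits.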

Test [11] is described as follows: Cell Viability - LYMP2-001 (AID 921).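 Also: 0% = DMSO only and full inhibition = tetraoctylammonium bromide control wells; nearly all actives have a fitted effect of over 70% in size.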 The note with it: LYMP2-001 lymphoblastoid cell viability; series mostly up to 92.2 µM. The method in brief:
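CellTiter-Glo luminescence (intracellular ATP) after 24 hr compound exposure at 37 C, 2500 lymphoblastoid cells/well in complete medium. AC50 fitted with standard Hill equation; tetraoctylammonium bromide positive control.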

Test [12] can be described thus: MultiTox-Fluor Cytotoxicity Assay - LYMP1-001 - Live Cells (AID 947). Also: potency is read from the fitted curve at half-maximal effect.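 As to activity change, negative = cytotoxicity: 0% = DMSO only and full inhibition = tetraoctylammonium bromide control.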 The note with it: LYMP1-001 lymphoblastoid cells, live-cell protease fluorescence viability; series mostly up to 92.2 µM.
Test [13] can be described thus: Cell Viability - LYMP2-009 (AID 968). Also: nearly all actives have a fitted effect of over 55% in size. Also: potency is read from the fitted curve at half-maximal effect. The note with it: LYMP2-009 lymphoblastoid cell viability; series mostly up to 92.2 µM.
Test [14] in a line: Cell Viability - LYMP2-015 (AID 971). Also: nearly all actives have a fitted effect of over 55% in size. Also: potency is read from the fitted curve at half-maximal effect. The note with it: LYMP2-015 lymphoblastoid cell viability; series mostly up to 92.2 µM. The method, boiled down: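 Human lymphoblastoid cells (2500/well) in complete medium were preincubated 5 hr at 37 C, then compound-treated 24 hr at 37 C. Intracellular ATP was read by CellTiter-Glo luminescence after 30 min at room temperature; AC50 came from Hill-equation concentration-response fits.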

The nature of test [15]: Cell Viability - LYMP2-019 (AID 973). Also: nearly all actives have a fitted effect of over 55% in size. Also: potency is read from the fitted curve at half-maximal effect.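 As to activity change, negative = cytotoxicity: 0% = DMSO alone and full effect = 92 µM tetraoctylammonium bromide.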 The note with it: LYMP2-019 lymphoblastoid cell line viability; series mostly up to 92.2 µM. The method, boiled down:
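Human lymphoblastoid cells were seeded at 2500 cells/well, preincubated 5 hr at 37 C, then exposed to compounds for 24 hr at 37 C in complete medium. Intracellular ATP was measured by CellTiter-Glo luminescence; AC50 from Hill fits.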

The nature of test [16]: Cell Viability - LYMP2-021 (AID 974). Also: potency is read from the fitted curve at half-maximal effect. As to activity change, negative = cytotoxicity: % is scaled to controls: 0 for no effect and ±100 for the full control effect. The note with it: LYMP2-021 lymphoblastoid cells viability; series mostly up to 92.2 µM. The method, boiled down:
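Human lymphoblastoid cells (2500/well) were preincubated 5 hr at 37 C, then exposed to compounds for 24 hr at 37 C in complete medium. Intracellular ATP was read by CellTiter-Glo luminescence; AC50 came from Hill-equation fits of concentration-response data.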

A short description of test [17]: Cell Viability - LYMP2-010 (AID 981). Also: nearly all actives have a fitted effect of over 55% in size. Also: potency is read from the fitted curve at half-maximal effect. The note with it: LYMP2-010 lymphoblastoid cell viability, qHTS; series mostly up to 92.2 µM. The method, boiled down: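 Human lymphoblastoid LYMP2-010 cells (2500/well) were preincubated 5 hr at 37 C, then exposed to compounds for 24 hr at 37 C in complete medium. Intracellular ATP was measured by CellTiter-Glo luminescence after 30 min at room temperature; AC50 from Hill-fitted concentration-response.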

Test [18] in a line: Cell Viability - LYMP2-012 (AID 982). Also: potency is read from the fitted curve at half-maximal effect.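 As to activity change, negative = cytotoxicity: 0% = DMSO only and full loss = 92 µM tetraoctylammonium bromide.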 The note with it: LYMP2-012 lymphoblastoid cell viability qHTS; series mostly up to 92.2 µM.
A short description of test [19]: qHTS assay for small molecule agonists of retinoid X receptor alpha signaling (AID 588544). The note with it: HEK293T RXRa-UAS-bla, beta-lactamase reporter, 18 h; 530 nm emission.
Test [20] in a line: qHTS assay for small molecule agonists of the antioxidant response element (ARE) signaling pathway measured by Nrf2-dependant transcriptional activity (AID 720636; active = well fitted curve in the direction sought with a large enough effect in the repeat runs; an effect the other way counts as inactive or inconclusive; also: % of control where 0% means no effect). The note with it: ARE-luc HepG2, Nrf2 luciferase reporter, 16 h; series mostly up to 92.4 µM. The method in brief: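 Attachment 6 hr at 37 C, then compound versus DMSO vehicle for 16 hr in ARE-luc HepG2 cells (1% dialyzed FBS); luminescence recorded 30 min after ONE-Glo addition at room temperature.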

Structures are written as SMILES. “And” between values parts separate entries of the source, which are not always exact repeats. Equal entries are not always repeated. Records with an inconclusive call do not appear. The source made the active and inactive calls. Unless noted, calls follow the shape of the dose curve; as a rule, active = well fitted curve in the direction sought with a large enough effect; inconclusive = small, poorly fitted or top-dose-only effect, or another doubt; inactive = no such curve, though single readings can be large; an effect the other way counts as inactive or inconclusive.

Sequence of Retinoic acid receptor RXR-alpha (Homo sapiens) (P19793 whole entry, looked up): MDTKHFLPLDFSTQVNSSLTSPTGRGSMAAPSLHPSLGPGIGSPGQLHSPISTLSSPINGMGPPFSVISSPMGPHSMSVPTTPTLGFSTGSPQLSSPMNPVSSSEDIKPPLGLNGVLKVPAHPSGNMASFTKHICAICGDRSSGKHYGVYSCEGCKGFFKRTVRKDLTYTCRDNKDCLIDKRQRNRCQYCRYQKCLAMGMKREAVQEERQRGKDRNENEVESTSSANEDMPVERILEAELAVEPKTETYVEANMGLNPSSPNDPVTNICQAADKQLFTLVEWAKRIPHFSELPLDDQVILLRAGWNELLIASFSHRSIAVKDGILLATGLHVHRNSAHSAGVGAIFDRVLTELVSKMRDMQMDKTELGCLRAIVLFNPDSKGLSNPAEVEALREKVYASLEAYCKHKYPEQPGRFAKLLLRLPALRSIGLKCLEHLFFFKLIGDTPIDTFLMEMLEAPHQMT

`Clc1nc2ccccc2nc1Cl`: the Potency in test [1] and in test [2] was > 92 µM (inactive) throughout. Also, the activity change, negative = cytotoxicity in test [3] was -7.43% (inactive). Moreover, the Potency entry in test [4], in test [5], in test [6] and in test [9] was “inactive” each time. Further, the max response was -14.8% in [7] and 31% (inactive) in test [8].

Consider `NC(=O)Nc1nc2ccccc2[nH]1`, for which the Potency in test [1] and in test [2] was > 92 µM (inactive) throughout. The activity change, negative = cytotoxicity in test [3] is -4.08% (inactive). Also, the Potency result in test [4], in test [10], in test [11], in [12], in test [5] and in test [13] was “inactive” in each case. In addition, the Potency entry in test [14], in test [15], in [16], in test [6], in test [17] and in test [18] was “inactive” throughout. The Potency entry in [9] and in test [20] was “inactive” in each case. Also, the values for the max response in test [19], in test [7] and in test [8] were -1.01%, -1.95% and 1.58% (inactive), respectively.

With `Cc1cc(-c2ccc(N=Nc3cc(S(=O)(=O)O)c4ccccc4c3N)c(C)c2)ccc1N=Nc1cc(S(=O)(=O)O)c2ccccc2c1N`, the Potency in test [10] is 31.6 µM (active). Further, the Potency entry in [12], in test [15] and in test [20] was “inactive” in each case. In addition, the values for the max response in test [19], in test [7] and in [8] were -22%, -6.21% and 0.921% (inactive), respectively.

`CCCCCCCC/C=C\CCCCCCCC(=O)N(CCO)CCO`: the activity change, negative = cytotoxicity in test [3] was -111% (active). Besides, the Potency in test [4] is 39.8 µM (active). In test [10], the viability change, negative = cytotoxic is -99.3% (active). Moreover, the Potency entry in test [11], in [12], in test [5], in test [13], in test [14] and in [16] was “inactive” throughout. In addition, the Potency entry in test [6], in [17], in test [18], in test [9] and in test [20] was “inactive” throughout. Also, the max response in [19] was determined as 13.2%.

As for `CC(=O)CC(=O)Nc1ccccc1`, the Potency in test [1] and in test [2] was > 92 µM (inactive) in each case. Moreover, in test [3], the activity change, negative = cytotoxicity is -10.9% (inactive). Besides, the Potency result in test [4], in [10], in test [11], in test [12], in [5] and in [13] was “inactive” in each case. Moreover, the Potency entry in test [14], in test [15], in test [16], in test [6], in test [18] and in test [9] was “inactive” throughout. The Potency result in [20] is “inactive”. Further, the max response in test [19] was 6.79% and 6.65%; in [7], 10.1% and 20.6%; in [8], -1.7% (inactive) and -15.3% (inactive).

With `O=CC(=O)c1ccccc1`, the Potency in test [1] and in test [2] was > 92 µM (inactive) each time. Also, in test [3], the activity change, negative = cytotoxicity was 5.07% (inactive). Also, the Potency entry in test [4], in test [10], in test [12], in test [5], in [15] and in [17] was “inactive” throughout. In addition, the Potency entry in test [18], in test [9] and in [20] was “inactive” throughout. The max response was -0.232% in test [19], -7.19% in test [7] and 6.37% (inactive) in test [8].

On to `O=C(OCC1CO1)C1CCCCC1C(=O)OCC1CO1` (configuration not stated), for which the activity change, negative = cytotoxicity in test [3] was 2.77% (inactive). Further, the Potency is 50.1 µM (active) in [4], 25.1 µM (active) in [10], 50.1 µM (active) in test [16] and 50.1 µM (active) in test [17]. For the same molecule, the Potency result in test [12] and in [9] was “inactive” each time.

Take `CCN(CC)c1ccc(N)cc1`: the activity change, negative = cytotoxicity in test [3] is -118% (active). The Potency in [4] is 79.4 µM (active); in test [9], 29.8 µM (active). Moreover, the viability change, negative = cytotoxic in [10] is -88.7% (active). Besides, the figures for the max response in [7] and in test [8] were 9.43% and -16.2% (inactive), respectively.

In the case of `Oc1cc2c(cc1O)[C@H]1c3ccc(O)c(O)c3OC[C@@]1(O)C2`, the activity change, negative = cytotoxicity in test [3] is -91.8% (active). Besides, in [10], the viability change, negative = cytotoxic is -82.8% (active). Besides, the Potency in [12] is 50.1 µM (active); in test [13], 39.8 µM (active); in [14], 25.1 µM (active); in test [15] it was 39.8 µM (active); in [16], 31.6 µM (active); in test [6], 39.8 µM (active). In addition, the Potency in test [17] was 39.8 µM (active); in [18], 25.1 µM (active). The max response in test [19] is 5.74%; in test [7], -1.27%; in test [8] it was -15.2% (inactive). In addition, the Potency entry in test [9] was “inactive”.
